Assay results reported in ChEMBL document CHEMBL1961873, “Compounds: GSK PKIS; Assays: Nanosyn kinase panel” (2012).

Target: Serine/threonine-protein kinase PLK1 (Homo sapiens) (UniProt P53350)
Settings: at 0.1 µM
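Further: reported values are mean PLK1 inhibition, measured as part of the GSK PKIS profiling set.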

Chain of Serine/threonine-protein kinase PLK1 (Homo sapiens) (P53350 whole entry): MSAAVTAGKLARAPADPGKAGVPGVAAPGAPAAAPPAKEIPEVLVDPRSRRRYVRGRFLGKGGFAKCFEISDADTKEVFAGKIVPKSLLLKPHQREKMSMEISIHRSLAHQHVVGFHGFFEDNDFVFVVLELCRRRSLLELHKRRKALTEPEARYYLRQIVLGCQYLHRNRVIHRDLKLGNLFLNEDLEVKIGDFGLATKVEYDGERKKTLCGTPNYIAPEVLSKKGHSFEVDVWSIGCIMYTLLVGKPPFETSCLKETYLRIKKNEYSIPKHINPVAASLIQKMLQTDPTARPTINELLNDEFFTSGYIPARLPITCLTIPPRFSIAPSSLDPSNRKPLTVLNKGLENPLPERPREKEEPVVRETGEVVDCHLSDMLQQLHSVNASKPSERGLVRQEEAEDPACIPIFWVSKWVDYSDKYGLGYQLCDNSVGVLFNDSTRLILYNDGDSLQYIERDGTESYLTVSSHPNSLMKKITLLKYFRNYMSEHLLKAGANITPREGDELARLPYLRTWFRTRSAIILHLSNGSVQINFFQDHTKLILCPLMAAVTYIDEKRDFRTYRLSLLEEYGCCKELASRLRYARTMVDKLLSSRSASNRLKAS

SMILES | inhibition [%]
NC(=O)c1ccc(Oc2nccc(-c3c(-c4ccc(F)cc4)ncn3C3CCNCC3)n2)cc1 | 5.93
COc1ccc(-c2ccc3c(NC(=O)C4CC4)n[nH]c3n2)cc1 | 3.2
Cc1ccc(C(=O)NC2CCC2)cc1-c1ccc(C(=O)NCC2CC2)cc1 | 4.95
CN(c1ccc(NC(=O)Nc2c(Cl)cccc2Cl)cc1)c1ccnc(Nc2cccc(CS(C)(=O)=O)c2)n1 | 0.57
O=C(Nc1ccc(Oc2ccc3[nH]c(NC(=O)c4ccccc4)nc3c2)cc1)Nc1cc(C(F)(F)F)ccc1F | 2.66
Clc1ccc(CNc2nccc(-c3cnn4ncccc34)n2)cc1 | 2.4
NC(=O)c1cc(-c2ccc(F)cc2)cc(-c2ccncc2)c1N | 5.25
NS(=O)(=O)c1ccc(Nc2cc(-c3ccc(O)c(F)c3)n[nH]2)cc1 | -1.16
CCc1nccc2c1nc(-c1nonc1N)n2CC | 0.58
Fc1ccc(-c2ncn(C3CCNCC3)c2-c2ccnc(Oc3ccc4c(c3)OCO4)n2)cc1 | 4.77
CS(=O)(=O)CCNCc1cc(-c2cc3c(Nc4ccc(OCc5cccc(F)c5)c(Cl)c4)ncnc3s2)cs1 | 6.1
CCc1cccc(CC)c1/C=C/c1cncc(C(=O)NC)c1 | 1.32
COc1ccc(C2=C(N3CCc4ccccc43)C(=O)NC2=O)cc1 | 4.84
COc1cccc(/C=N/Nc2ncnc3c2cnn3-c2cccc(OC)c2)c1 | 5.9
N#Cc1ccc(Oc2nccc(-c3c(-c4ccc(F)cc4)ncn3C3CCNCC3)n2)cc1 | 4.8
O=C(Nc1n[nH]c2cc(-c3ccccc3)ccc12)C1CC1 | 5.16
FC(F)(F)c1cccc(Nc2nccc(-c3cnn4nc(-c5ccccc5)ccc34)n2)c1 | 2.06

SMILES | inhibition [%]
COC(=O)Nc1nc2ccc(Sc3ccc(NC(=O)Nc4cc(C(F)(F)F)ccc4F)cc3)cc2[nH]1 | -0.3
NC(=O)c1cc(-c2ccncc2)cc(-c2ccccc2)c1N | 4.45
Fc1ccc(-c2ncn(CCCN3CCOCC3)c2-c2ccncc2)cc1 | -0.58
O=C1Nc2ccccc2/C1=C/Nc1ccc(-n2cncn2)cc1 | 4.56
CS(=O)(=O)CCNCc1ccc(-c2ccc3ncnc(Nc4ccc(OCc5ccccc5)c(Br)c4)c3c2)o1 | 3.69
O=C(Nc1n[nH]c2nc(-c3ccc(O)cc3)c(Br)cc12)C1CC1 | 6.21
CCN(CC)Cc1ccc(Nc2nccc(-c3cnn4ncccc34)n2)cc1 | 5.43
COc1cc2ncn(-c3cc(OCc4ccccc4C(F)(F)F)c(C(C)=O)s3)c2cc1OC | 20.5
O=C(Nc1n[nH]c2nc(-c3ccco3)ccc12)C1CC1 | 1.81
Nc1nccc(-c2c(-c3ccc(F)cc3)ncn2C2CCC(O)CC2)n1 (centres undefined) | -2.32
C/C(Nc1ccc(S(N)(=O)=O)cc1)=C1/C(=O)Nc2ccccc21 | -0.74
O=C1NC(=O)C(c2cccc(Cl)c2)=C1Nc1ccc(Cl)c(C(=O)O)c1 | 4.93
O=C(Nc1n[nH]c2cc(-c3cc(F)ccc3F)ccc12)C1CC1 | 4.33
COc1ccc2cc(-c3c(-c4ccncc4)nc(-c4ccc(S(C)(=O)=O)cc4C)n3C)ccc2c1 | 4.66
Fc1ccc(-c2ncn(C3CCNCC3)c2-c2ccnc(Oc3ccc(F)c(F)c3)n2)cc1 | 3.45
CCc1ccc(Oc2nccc(-c3c(-c4ccc(F)cc4)ncn3C3CCNCC3)n2)cc1 | 4.18
CCC(=O)Nc1ccc(C)c(-c2ccc(C(=O)NCC3CC3)cc2)c1 | 5.02
